Ba/F3 V617F tox: reduced viability of JAK2V617F-dependent Ba/F3 cells, primary screen, JAK2V617F inhibitor project, cell-based, Ba/F3 EpoR-JAK2V617F, luminescence. ATP luminescence. actives 1.1% (n = 220,000). inhibition, % at 5.6 µM;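 active = inhibition above the campaign mean plus 3 SD over all tested compounds, cut at about 24% in these data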;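 note: cytokine-independent growth of Ba/F3 cells driven by EpoR plus mutant JAK2; 0% = DMSO-treated cells and 100% = JAK inhibitor I control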
KLF5 inh: KLF5 expression inhibitors, primary screen, DLD-1 cells, luminescence | DLD-1 KLF5 promoter-luciferase reporter | inhibition, % at 5 µM | actives 0.23% (n = 290,000) | AID 1700, 2009;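 active = inhibition above a per-plate limit of that plate's mean compound inhibition plus 3 SD, cut at about 60% in these data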;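 note: 0% = DMSO wells and 100% = LY294002 at 200 µM; higher means less KLF5 promoter-driven luciferase light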
BaF3 parental: parental Ba/F3 cell viability inhibition, counter-screen for JAK2V617F inhibitor project, murine pro-B, CellTiter-Glo luminescence. CellTiter-Glo ATP luminescence. actives 1.1% (n = 220,000). inhibition, % at 5.6 µM;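 active = inhibition above a per-campaign cutoff, the mean inhibition of all tested compounds plus 3 SD, cut at about 27% in these data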;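 note: 0% = DMSO wells and 100% = JAK Inhibitor I control wells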
APP transl inh: inhibitors of APP translation via 5'UTR reporter, primary screen, APP 5'UTR luciferase, SH-SY5Y cells; inhibition, % at 2 µM; SH-SY5Y APP 5'UTR-luciferase reporter, luminescence; actives 0.82% (n = 190,000);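 active = inhibition above a set limit, derived from the sample mean plus 3 SD, cut at about 45% in these data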
aSyn 5UTR inh: MLPCN primary screen, SNCA 5' untranslated region; actives 0.82% (n = 300,000); inhibition, % (tested at 7.5 µM); alpha-synuclein 5'UTR reporter, inhibitor activity; in the data active = inhibition above about 60%;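 note: H4 neuroglioblastoma cells stably carrying SNCA 5'UTR luciferase fusion; 0% = DMSO wells and 100% = positive control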
IEC-6 tox: cytotoxicity in IEC-6 intestinal epithelial cells, primary screen, cytotoxicity control for KLF5 inhibitor project, cell-based, luminescence. AID 1825, 2009. inhibition, % at 5 µM. actives 0.78% (n = 290,000). IEC-6 cytotoxicity, luminescence viability; in the data active = inhibition above about 22%;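 note: 0% = plate median of test compound wells and 100% = cytotoxic reference compound wells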
BaF3 tox 2: parental Ba/F3 cell viability inhibition, counter-screen for JAK2V617F inhibitor project, murine pro-B, CellTiter-Glo luminescence | shares compounds with Ba/F3 V617F tox | cells kept alive by added IL-3 | inhibition, % at 5.6 µM | actives 31% (n = 580) | AID 1520, 2009;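 active = cell growth inhibition above the hit limit set in the earlier mutant JAK2 cell screen, cut at about 27% in these data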;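 note: plate controls were DMSO-treated cells for no effect and JAK Inhibitor I control wells for full effect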
JAK2V617F confrm: viability loss in Ba/F3 EpoR-JAK2V617F cells, confirmation, JAK2V617F inhibitor project, cell-based, luminescence, triplicate; AID 1521, 2009; shares compounds with Ba/F3 V617F tox; inhibition, % at 5.6 µM; CellTiter-Glo luminescence; actives 66% (n = 580);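 active = mean inhibition above the hit cutoff derived in the earlier primary screen, cut at about 25% in these data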;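 note: 0% = DMSO-treated cells and 100% = JAK inhibitor I control wells; higher means lower luminescence from reduced cell ATP and viability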
* hit, by the source's call; . = no result given. In the library only some 2.2% were active in any assay of this set; here they are far more common.

SMILES | Ba/F3 V617F tox | KLF5 inh | BaF3 parental | APP transl inh | aSyn 5UTR inh | IEC-6 tox | BaF3 tox 2 | JAK2V617F confrm
COc1ccc(NC(=O)CSCC(=O)Oc2c(OC)cccc2OC)cc1 | . | . | . | . | 2 | . | . | .
CCN(CC)C(=O)C1=C(C)NC(=O)NC1c1c(F)cccc1Cl (configuration not stated) | 29* | -21 | 0 | 6 | 17 | -4 | -6 | 1
O=S(=O)(CCSc1nc2ccccc2o1)c1nc2ccccc2s1 | 83* | 13 | 26 | 13 | -28 | 0 | 29* | 99*
CC1CCC(=NNc2ccc(C(F)(F)F)cc2[N+](=O)[O-])CC1 (configuration not stated) | 6 | -29 | 10 | 10 | -3 | 7 | . | .
CCCCN(C)C(=O)C1CCCN(S(=O)(=O)c2ccc3c(c2)oc(=O)n3C)C1 (configuration not stated) | . | 0 | . | . | -2 | -4 | . | .
CC(=O)Nc1nc(NCc2ccccc2Cl)n(-c2ccccc2)n1 | . | -16 | . | . | 15 | -6 | . | .
COc1ccc2nc(NC(=O)CN3CCOCC3)sc2c1 | 83* | -23 | 5 | -5 | -63 | -1 | 1 | -6
COc1ccc(/C=N/n2cnc3c([nH]c4ccc(F)cc43)c2=O)cc1CN1CCCC1 | 40* | 28 | 15 | . | 17 | 0 | 11 | 30*
CCOc1ccccc1NC(=O)[C@@H](NC(=O)c1ccccc1F)C(C)C | . | -16 | . | . | -6 | -4 | . | .
Cc1ccc(/C=N/NC(=O)C(=O)N/N=C/c2ccc(C)o2)o1 | 45* | -44 | 0 | 7 | 13 | -2 | -6 | -12
Clc1cccc(CN2CCCCCC2)c1 | . | -2 | . | . | -9 | -1 | . | .
CC1CN(Cc2cc(=O)[nH]c(C3CC3)n2)CC(C)O1 (configuration not stated) | 40* | -36 | 4 | 1 | 2 | 9 | -6 | -5
COc1ccc(C(=O)/C=C/Nc2ccc(S(=O)(=O)Nc3cccc(C(C)=O)c3)cc2)cc1 | 31* | 5 | 14 | 6 | -12 | -1 | 8 | 30*
Cc1cccc(N2CCN(Cc3cn(C)nc3-c3ccccc3F)CC2)n1 | 24* | 24 | 18 | 74* | -8 | 54* | 76* | 97*
CCOCCOC(=O)c1cccc2c1-c1ccccc1C2=O | . | -2 | . | . | -13 | 1 | . | .
O=C(c1ccc(Cl)cc1)C(CN1CCCC1)c1ccccc1 (configuration not stated) | . | -48 | . | . | -155 | 14 | . | .
CC(=O)Oc1ccc(OC(C)=O)c(SCCCCCCl)c1 | 85* | -28 | 4 | 83* | -60 | 1 | 102* | 97*
COc1cccc(/C=N/NC(=O)c2[nH]c(C)c(C(=O)N/N=C/c3cccc(OC)c3O)c2C)c1O | 42* | 21 | 5 | 11 | 49 | -7 | 12 | 70*
CCOC(=O)/C=C/S(=O)(=O)c1ccc(NC(C)=O)cc1 | 58* | -15 | 4 | 74* | -58 | 5 | 21 | 24*
CCCc1ccc(C(=O)NNc2ccc(F)cc2)cc1 | 93* | -14 | 1 | . | -6 | -1 | 5 | 5
CCCCN(CC)Cc1ccc(CNC(=O)Nc2ccc(Cl)cc2)o1 | 47* | -8 | -1 | -7 | 37 | 18 | 14 | 42*
Cc1c(C#N)c(NC(=O)CCl)n(Cc2cccs2)c1C | 36* | 18 | 0 | -23 | 9 | 6 | 35* | 97*
Oc1ccc(/C=C/c2ccnc3ccccc23)cc1 | 47* | -65 | 26 | -69 | -112 | 9 | 7 | 42*
O=C(CSc1nnnn1-c1ccc(F)cc1)c1ccc(O)c(O)c1 | 32* | 6 | -11 | 15 | -39 | 8 | 3 | 80*
CCCN1C(=O)/C(=C/c2ccc(C)s2)SC1=Nc1ccc(OC)cc1 | 1 | -14 | -1 | 0 | 15 | -2 | . | .
SMILES | Ba/F3 V617F tox | KLF5 inh | BaF3 parental | APP transl inh | aSyn 5UTR inh | IEC-6 tox | BaF3 tox 2 | JAK2V617F confrm
Oc1ccc(C=Nc2cccc3ncccc23)c(O)c1 | 52* | -21 | 16 | 12 | -21 | 18 | -2 | -4
Nc1ccc2c(c1)C(=O)C(=O)c1ccccc1-2 | 44* | -58 | 14 | 88* | 130* | 5 | 107* | 99*
O=C(NCCN1CCOCC1)c1ccncc1 | -1 | 3 | 1 | -14 | 11 | -8 | . | .
CCOC(=O)c1[nH]c(C)c(C(=O)NC2CCCCC2)c1C | 100* | -40 | 6 | 0 | 11 | 6 | -5 | -21
CCCCn1c(SCC(=O)c2ccc(O)c(O)c2)nc2ccsc2c1=O | 40* | -22 | 12 | -14 | 30 | -3 | 32* | 88*
CCCCCCCCCCCC(=O)NC1CCS(=O)(=O)C1 (configuration not stated) | 70* | -24 | 0 | 11 | 13 | 1 | -4 | 0
CCN1CCN(c2ccc(S(=O)(=O)N3CCCCC3)cc2NC(=O)CC(C)c2ccccc2)CC1 (configuration not stated) | . | . | . | . | -17 | . | . | .
CCC(CC)C(=O)NCc1ccc(OC)cc1 | -3 | -1 | 1 | 4 | -12 | 4 | . | .
C/C(=N\Nc1ccc(Cl)c(C(=O)O)c1)c1ccccn1 | -1 | -189 | 2 | . | -1 | 1 | . | .
NC(N)=NN=C1CCCCCCCCCCC1 | 49* | 13 | 22 | . | 26 | -6 | 29* | 68*
COc1cc(OC)cc(C(=O)N2CCN(Cc3ccc4c(c3)OCO4)CC2)c1 | . | -26 | . | . | 17 | -2 | . | .
CC1(c2nnc(Cc3ccccc3)o2)CC(c2ccc(OC(F)(F)F)cc2)=NO1 (configuration not stated) | . | . | . | . | 18 | . | . | .
O=[N+]([O-])c1cc(S(=O)(=O)NCCN2CCOCC2)ccc1Sc1nnnn1-c1ccccc1 | 46* | -11 | 19 | 4 | -96 | 2 | 27* | 96*
